Screens from PubChem.
dFosB activator – activators of delta FosB homodimer, primary screen, biochemical, fluorescence polarization, TAMRA-CDK5 oligo, single point; Protein FosB (Mus musculus), P13346; purified delta FosB; percent of positive-control signal above neutral wells; activation, % at 25 µM; hit rate 0.99% among 340,000;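 active = mean activation above about 17%, with every replicate also reaching it, limit read from the data, passing the limit was not always enough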
MEKK2 mut-MEK5 – MEK5 binding signal on mutant MEKK2 PB1, primary screen, biochemical, multiplex bead flow cytometry, Alexa488-MEK5; AID 1530, 2009; Alexa488-MEK5 binding to MEKK2 mutant; hit rate 0.35% among 290,000; percent response, % at 10 µM; in the data active = percent response above about 24%, passing the limit was not always enough
MEKK3 PB1 HTS – modulators of MEKK3-MEK5 PB1 binding, primary screen, biochemical, wildtype MEKK3, multiplex bead flow cytometry, Alexa488-MEK5; Mitogen-activated protein kinase kinase kinase 3 (Homo sapiens), Q99759; bead-based flow cytometry, Alexa488-MEK5 binding to MEKK3; actives lie on both sides; 0 = blocked by unlabeled MEK5, 100 = vehicle; binding response (% of control), % at 10 µM; hit rate 1.4% among 290,000;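 active = binding response more than 3 SD above or below the average of its plate-row segment, actives on both sides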;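 also: Alexa488 bead fluorescence after subtracting the streptavidin-only scavenger bead signal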
Target sequence (Q99759 whole entry, looked up): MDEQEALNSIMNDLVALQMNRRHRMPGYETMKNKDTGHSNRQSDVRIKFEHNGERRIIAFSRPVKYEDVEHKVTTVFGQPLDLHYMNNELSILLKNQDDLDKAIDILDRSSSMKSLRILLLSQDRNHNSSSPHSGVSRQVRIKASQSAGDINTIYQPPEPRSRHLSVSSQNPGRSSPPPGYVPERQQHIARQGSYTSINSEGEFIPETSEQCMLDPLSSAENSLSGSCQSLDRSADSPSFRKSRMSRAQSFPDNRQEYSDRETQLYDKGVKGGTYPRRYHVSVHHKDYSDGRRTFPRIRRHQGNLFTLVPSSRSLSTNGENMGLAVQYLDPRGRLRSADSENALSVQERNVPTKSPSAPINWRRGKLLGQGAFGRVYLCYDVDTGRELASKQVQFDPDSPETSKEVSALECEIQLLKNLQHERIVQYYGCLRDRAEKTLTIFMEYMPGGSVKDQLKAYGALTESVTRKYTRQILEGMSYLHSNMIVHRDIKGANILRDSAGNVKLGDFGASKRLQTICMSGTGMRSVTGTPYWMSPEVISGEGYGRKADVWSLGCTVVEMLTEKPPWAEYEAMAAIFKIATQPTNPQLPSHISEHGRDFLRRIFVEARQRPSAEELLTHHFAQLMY
MEKK2wt PB1 HTS – modulators of MEK5 binding to wildtype MEKK2, primary screen, biochemical, multiplex bead flow cytometry, Alexa488-MEK5 | Mitogen-activated protein kinase kinase kinase 2 (Homo sapiens), Q9Y2U5 | Alexa488-MEK5 binding to MEKK2 WT; actives lie on both sides | binding response (% of control), % at 10 µM | hit rate 1.1% among 290,000; in the data active = binding response below about 67% or above about 130%
FID counter – compounds displacing fluorescent DNA intercalator, primary screen, artefact control for HCV NS3 helicase inhibitor project, biochemical, FID fluorescence; hit rate 0.17% among 290,000; DNA fluorescent intercalator displacement; inhibition, % at 7.9 µM; in the data active = inhibition above about 37%;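 also: 0% = vehicle and 100% = reference compound; higher means more ethidium bromide displaced from hairpin DNA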
* = called active by the depositor. Only some compounds are listed: those with a hit (about 2.9% of all), similar ones and a draw of the others.

For Cc1noc(C)c1NC(=O)N(C)C[C@H]1Oc2ccc(NS(=O)(=O)c3ccc(F)cc3)cc2C(=O)N([C@H](C)CO)C[C@@H]1C the results were dFosB activator 4.4.
O=C(C(Cl)Cl)N1CC2CCC(CC2)C1 was read as dFosB activator 1.5.
For Cc1ccc(OCC(=O)Nc2ccc(S(=O)(=O)N3CCOCC3)cc2)c(Br)c1 the results were dFosB activator 8.3, MEKK2 mut-MEK5 -6.0, MEKK3 PB1 HTS 100.0, MEKK2wt PB1 HTS 96.0 and FID counter -48.1.
Screening COc1ccc(-n2c(C)cc(C(=O)COC(=O)Cc3n[nH]c(=O)c4ccccc34)c2C)cc1 returned dFosB activator -2.9, MEKK2 mut-MEK5 -4.0, MEKK3 PB1 HTS 88.0, MEKK2wt PB1 HTS 90.0 and FID counter -16.6.
CN(C)CCCN(C(=O)c1ccc(S(=O)(=O)N2CCCCC2)cc1)c1nc2cc3c(cc2s1)OCO3 was read as dFosB activator 11.1, MEKK2 mut-MEK5 22.0, MEKK3 PB1 HTS 110.0, MEKK2wt PB1 HTS 132.0 and FID counter 38.3*.
Screening O=C1N=c2ccccc2=C1c1sc(Nc2cccc(O)c2)nc1O returned dFosB activator -6.8, MEKK2 mut-MEK5 5.0, MEKK3 PB1 HTS 102.0, MEKK2wt PB1 HTS 100.0 and FID counter 39.3*.
Screening COc1cc(C=c2c3ccccc3n3c2cc(-c2ccccc2)[n+]3C)cc(OC)c1OC returned dFosB activator -6.1.
`CC(=O)Nc1ccc(S(=O)(=O)N2CCN(c3ccc([N+](=O)[O-])cc3)CC2)cc1` gave dFosB activator -0.5, MEKK2 mut-MEK5 2.0, MEKK3 PB1 HTS 104.0, MEKK2wt PB1 HTS 106.0 and FID counter 6.3.
Screening Oc1ccc(/C=N/Nc2ccnc3cc(Cl)ccc23)cc1O returned dFosB activator 108.6*, MEKK2 mut-MEK5 -15.0, MEKK3 PB1 HTS 93.0, MEKK2wt PB1 HTS 103.0 and FID counter 19.1.
Screening Nc1cc2ccncc2c2ccccc12 returned dFosB activator 23.4*, MEKK2 mut-MEK5 7.0, MEKK3 PB1 HTS 102.0, MEKK2wt PB1 HTS 109.0 and FID counter 26.6.
For Cc1ccc(NC(=O)CN2C(=O)C(=O)N(C3CCCC3)C2=O)cc1Cl the results were dFosB activator -14.2.
For Cc1ccc(-n2c(COc3c(C)cccc3C)nnc2SCC(=O)Nc2nccs2)cc1 the results were dFosB activator 21.4*, MEKK2 mut-MEK5 4.0, MEKK3 PB1 HTS 105.0, MEKK2wt PB1 HTS 106.0 and FID counter -1.4.
O=C(O)COc1ccccc1/C=N/NC(=O)CSc1nnc(SCc2cccc3ccccc23)s1 was read as dFosB activator -22.6, MEKK2 mut-MEK5 -4.0, MEKK3 PB1 HTS 93.0, MEKK2wt PB1 HTS 97.0 and FID counter -29.2.
For O=[N+]([O-])c1ccc(/C=C2\CCC(C3=CCCC3)=C2N2CCOCC2)cc1 the results were dFosB activator 1.6, MEKK2 mut-MEK5 2.0, MEKK3 PB1 HTS 101.0, MEKK2wt PB1 HTS 1.0* and FID counter -0.7.
`CN(C)CCN(C(=O)c1ccc(S(=O)(=O)N(C)c2ccccc2)cc1)c1nc2cc3c(cc2s1)OCCO3` gave dFosB activator 47.4*, MEKK2 mut-MEK5 -5.0, MEKK3 PB1 HTS 95.0, MEKK2wt PB1 HTS 106.0 and FID counter 2.4.
NC(N)=NS(=O)(=O)c1ccc(NC(=S)NC(=O)/C=C/c2cccs2)cc1 was read as dFosB activator 62.2*, MEKK2 mut-MEK5 2.0, MEKK3 PB1 HTS 108.0, MEKK2wt PB1 HTS 107.0 and FID counter 0.3.
COc1ccc(CC(=O)Nc2cccc(-c3ccc4nnc(C)n4n3)c2)cc1OC was read as dFosB activator 72.7*, MEKK2 mut-MEK5 -2.0, MEKK3 PB1 HTS 119.0, MEKK2wt PB1 HTS 104.0 and FID counter -22.0.
